The supplement of paper PMC3334620
Over roughly 33,000 sequences, “E-score (-0.5 to 0.5)” has its median near -0.053; the highest 2% begin near 0.37. What follows is part of a selection rich in the highest values, with near analogues and random picks from the rest.

Each sequence was assayed against Hap1 (UniProt P0CE41) (assay: PBM E-score (8-mer binding enrichment) (E-score (-0.5 to 0.5)); higher = stronger / more preferred TF binding). Conditions: protein concentration: 200 nM; construct: GST-DNA-binding domain.
Sequence of UniProt P0CE41 (P0CE41 whole entry, the tested form may be a part): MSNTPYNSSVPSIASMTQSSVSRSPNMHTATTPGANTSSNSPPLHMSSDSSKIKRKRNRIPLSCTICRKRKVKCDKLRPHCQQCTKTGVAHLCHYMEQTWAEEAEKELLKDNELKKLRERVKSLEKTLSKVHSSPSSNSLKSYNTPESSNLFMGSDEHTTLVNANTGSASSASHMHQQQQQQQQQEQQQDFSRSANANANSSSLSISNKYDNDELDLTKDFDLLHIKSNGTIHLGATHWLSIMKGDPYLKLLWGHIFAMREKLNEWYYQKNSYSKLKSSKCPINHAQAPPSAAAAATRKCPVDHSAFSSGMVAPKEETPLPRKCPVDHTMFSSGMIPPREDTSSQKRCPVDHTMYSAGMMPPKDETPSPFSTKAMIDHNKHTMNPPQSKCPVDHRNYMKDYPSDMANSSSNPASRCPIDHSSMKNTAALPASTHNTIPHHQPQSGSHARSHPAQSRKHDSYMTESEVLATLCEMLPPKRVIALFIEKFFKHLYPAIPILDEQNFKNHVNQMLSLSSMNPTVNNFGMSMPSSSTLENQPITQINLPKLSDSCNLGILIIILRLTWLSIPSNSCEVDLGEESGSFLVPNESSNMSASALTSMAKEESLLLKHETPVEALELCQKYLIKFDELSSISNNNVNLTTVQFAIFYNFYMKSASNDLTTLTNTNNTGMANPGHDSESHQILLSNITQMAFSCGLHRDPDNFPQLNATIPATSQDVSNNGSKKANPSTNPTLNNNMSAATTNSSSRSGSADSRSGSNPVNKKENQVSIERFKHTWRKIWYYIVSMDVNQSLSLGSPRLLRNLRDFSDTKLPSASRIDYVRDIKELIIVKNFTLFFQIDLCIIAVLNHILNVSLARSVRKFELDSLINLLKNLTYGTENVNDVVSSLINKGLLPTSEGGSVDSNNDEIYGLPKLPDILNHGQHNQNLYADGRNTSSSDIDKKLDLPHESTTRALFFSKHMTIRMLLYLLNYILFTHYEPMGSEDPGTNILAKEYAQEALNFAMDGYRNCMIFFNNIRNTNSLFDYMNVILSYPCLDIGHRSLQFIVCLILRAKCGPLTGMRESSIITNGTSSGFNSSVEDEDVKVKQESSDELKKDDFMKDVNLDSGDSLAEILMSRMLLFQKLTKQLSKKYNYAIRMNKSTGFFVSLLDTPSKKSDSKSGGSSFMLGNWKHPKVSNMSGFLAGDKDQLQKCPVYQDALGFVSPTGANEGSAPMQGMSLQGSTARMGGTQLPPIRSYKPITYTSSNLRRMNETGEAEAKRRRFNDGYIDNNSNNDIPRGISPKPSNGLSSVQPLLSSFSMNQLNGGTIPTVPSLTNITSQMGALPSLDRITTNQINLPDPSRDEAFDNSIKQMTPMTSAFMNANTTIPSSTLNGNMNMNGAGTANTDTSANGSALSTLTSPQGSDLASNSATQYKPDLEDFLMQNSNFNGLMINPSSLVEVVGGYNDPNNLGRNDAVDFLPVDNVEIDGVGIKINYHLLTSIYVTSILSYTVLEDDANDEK
Method in brief: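 For each ungapped eight-base word taken together with its reverse complement, the Universal PBM Analysis Suite assigned an E-score. Binding data came from GST-tagged yeast transcription factors, applied at about 100-200 nM, on universal all-10-mer Agilent arrays made double-stranded by primer extension. Fluorescent anti-GST marked bound protein, and scans were normalised with masliner.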

| Sequence | PBM E-score |
| --- | --- |
| AGCTTGCC | -0.108 |
| GAAGGCAA | -0.137 |
| GGCGGTAC | 0.0136 |
| CTGGTTTA | -0.309 |
| AACCTATC | -0.00501 |
| TATCCCGA | 0.221 |
| CAGCAGTA | -0.352 |
| CGGGCCCA | 0.26 |
| AGGATATA | 0.0407 |
| CGGACCGC | 0.367 |
| CCCGTCTA | -0.0612 |
| CCGGGAAA | 0.338 |
| CCCGGTCA | 0.262 |
| TGTCCAAA | -0.133 |
| AGCATCCG | 0.215 |
| GCTGATTA | -0.00254 |
| GAAAGGGA | -0.0702 |
| ACCCGGAC | 0.372 |
| CAACTCCG | 0.398 |
| ATGAGTCC | 0.0718 |
| GAGGCCAA | -0.0324 |
| ACCAGGAT | 0.0532 |
| TCGACCAA | -0.331 |

| Sequence | PBM E-score |
| --- | --- |
| AATCCGTA | 0.219 |
| CTCGGCGA | 0.383 |
| AAGGATGG | -0.188 |
| CGGGCCTA | 0.383 |
| CGGAAATA | 0.487 |
| CGCCGAAG | 0.359 |
| TGTCCGAA | 0.412 |
| GCATCGGC | 0.225 |
| AACGGATT | 0.338 |
| CCCTCCAC | -0.233 |
| TAGCCGGA | 0.407 |
| AGTCCTAA | -0.207 |
| CGATAAAA | 0.382 |
| GCCGGATA | 0.426 |
| GGGACTAA | 0.0852 |
| ACACTCAG | -0.208 |
| AATCCGAT | 0.401 |
| CAATCCGC | 0.191 |
| AGATAAGC | -0.0608 |
| GCTTCGGA | 0.327 |
| ACCGAGCG | 0.384 |
| GTCAGTCA | -0.172 |
| GCTCTTCC | 0.0685 |

| Sequence | PBM E-score |
| --- | --- |
| AGCGGAAA | 0.318 |
| ACTCCGTC | 0.3 |
| CAACAGCG | -0.0733 |
| CGCAGCAA | -0.197 |
| CTCCGACC | 0.359 |
| CGCGGAGC | 0.274 |
| ATATTTCA | -0.15 |
| CACTCGGG | 0.159 |
| AAAGCCGG | 0.439 |
| GCCCTTCA | -0.165 |
| CCTCCGTC | 0.113 |
| ATCCGACG | 0.333 |
| CAATTCTG | -0.284 |
| TAATCCGA | 0.346 |
| AAGCCGGG | 0.238 |
| GTCACCCA | -0.158 |
| CGGAGAAA | 0.413 |
| CGGTTATA | 0.371 |
| ATTTCCCC | 0.181 |
| GGGGAATA | 0.107 |
| GGTCCCGA | 0.231 |
| AACGGAGT | 0.373 |
| CTTGCCGA | 0.0417 |

| Sequence | PBM E-score |
| --- | --- |
| AGGACCTA | 0.095 |
| TTCGCGAA | 0.138 |
| GGGTGGAC | 0.132 |
| GAGTGTCA | -0.145 |
| AATGGTCA | -0.179 |
| CGTACGAC | -0.0847 |
| AGACTAAG | -0.103 |
| GAGCCGGA | 0.379 |
| ACCGAGCA | 0.359 |
| GACAATGA | -0.102 |
| CGGAAACA | 0.384 |
| CGCCGTAA | 0.283 |
| AAAGACAC | -0.0224 |
| CTTTCAGC | 0.0716 |
| GTATCCCA | -0.135 |
| ACCCGGAT | 0.322 |
| ATCGGCGG | 0.408 |
| GTCATGAC | -0.111 |
| GTCGAATA | -0.0336 |
| GAACCCGA | 0.23 |
| CAAGGGGA | -0.0784 |
| CGGAGCTA | 0.443 |
| ACGGACCC | 0.278 |

| Sequence | PBM E-score |
| --- | --- |
| ACGTCTGG | -0.202 |
| AGGCGCCG | 0.0638 |
| AAACCCGT | 0.361 |
| ACGGGGAT | 0.383 |
| AGCGGAGA | 0.276 |
| ACAGCGCT | -0.0282 |
| ACTGATAG | -0.267 |
| CAGTGTGC | -0.139 |
| ATCCCCGG | 0.426 |
| GAAAGACA | -0.0415 |
| CATCGGAA | 0.297 |
| ACACCCGA | 0.305 |
| GTCCGAGA | 0.437 |
| CGGAAAAA | 0.4 |
| CGGATCTA | 0.404 |
| GGTTCGAA | 0.00151 |
| GCGATAGC | 0.00865 |
| ACAATAGG | -0.0571 |
| ACTCGCAA | -0.231 |
| GGTTCCAA | 0.14 |
| ATAGCCGG | 0.397 |
